# Source: PubChem BioAssay
# Compounds with a hit are over-represented: about 1.6% of the library has one in this group of screens.
# FUS yeast rescue = FUS proteinopathy suppression in yeast | S. cerevisiae FUS-expressing, growth rescue, OD600, 24 h | Potency, µM (series often up to 76.6 µM), hits mostly activators | actives 0.24% (n = 390,000); note: nearly all actives have a fitted effect of over 55% in size
#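 Restored growth of FUS-toxic S. cerevisiae, read as 600 nm absorbance after 24 h at 30C in galactose medium (starting OD 0.005). Controls CP55940 and DMSO.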
# Mito fusion act = blocks mitochondrial division or promotes mitochondrial fusion; S. cerevisiae fusion-defective mutant growth rescue, CellTiterGlo 48 h; actives 0.23% (n = 320,000); AID 485298; Potency, µM (top dose mostly 46.1 µM), hits mostly activators; note: nearly all actives have a fitted effect of over 45% in size
#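 S. cerevisiae fusion-defective temperature-sensitive mutants (e.g. fzo1-1, mgm1-5) grown 48 h at 37C in YPEG (ethanol/glycerol non-fermentable) medium with 23 nl compound per well; growth rescue read as CellTiterGlo luminescence.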
# gsp ag = activates gsp, the McCune-Albright syndrome mutation | AID 624287 | gsp mutant cells, cAMP HTRF, 30 min | actives 0.13% (n = 340,000) | Potency, µM (doses to about 76.9 µM), actives largely listed as activators; active = well fitted activation curve with a large enough effect; inconclusive = small, poorly fitted or top-dose-only effect, or another doubt; inactive = no such curve, though single readings can be large or run the other way; cell line not stated here;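 note: phosphodiesterase inhibitor Ro 20-1724 added with compounds to block cAMP breakdown; nearly all actives have a fitted effect of over 60% in size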
#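 Cells stably selected in G418 were plated at 2000/well, grown 16-24 hr, then given compounds in DMSO with the PDE inhibitor […] (300 uM solution added) for 30 min at 37C; cAMP was read by HTRF.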
# 12-LOX inh = ALOX12 (human) lipoxygenase inhibition; actives 1.1% (n = 580,000); Potency, µM (top dose mostly 108 µM), hits mostly inhibitors; P18054; purified 12hLO, xylenol orange hydroperoxide absorbance
# Target sequence (P18054 whole entry, looked up): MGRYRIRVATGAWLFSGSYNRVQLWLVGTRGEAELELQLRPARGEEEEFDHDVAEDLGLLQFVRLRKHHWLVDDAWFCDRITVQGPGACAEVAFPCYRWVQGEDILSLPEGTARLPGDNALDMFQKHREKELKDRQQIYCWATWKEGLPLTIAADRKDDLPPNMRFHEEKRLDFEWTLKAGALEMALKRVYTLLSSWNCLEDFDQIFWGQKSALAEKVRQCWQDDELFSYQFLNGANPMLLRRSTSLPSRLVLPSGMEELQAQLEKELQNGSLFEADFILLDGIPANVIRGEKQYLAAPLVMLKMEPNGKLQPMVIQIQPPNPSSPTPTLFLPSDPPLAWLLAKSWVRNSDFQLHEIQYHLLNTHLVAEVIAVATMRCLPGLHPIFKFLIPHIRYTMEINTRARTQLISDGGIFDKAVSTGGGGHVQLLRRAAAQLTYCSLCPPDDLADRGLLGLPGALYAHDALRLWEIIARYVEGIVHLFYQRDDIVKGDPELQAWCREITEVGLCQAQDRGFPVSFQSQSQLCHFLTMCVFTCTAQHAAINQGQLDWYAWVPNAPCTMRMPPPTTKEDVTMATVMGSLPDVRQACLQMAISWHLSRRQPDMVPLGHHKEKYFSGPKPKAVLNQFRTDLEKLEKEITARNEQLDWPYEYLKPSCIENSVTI
#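 Purified human 12hLO at 150 nM in 25 mM Hepes, 0.01% Triton X-100, pH 7.0, preincubated 15 min at room temperature with compound. Reaction started with 40 uM arachidonic acid, 30 min at room temperature. Hydroperoxide measured by Fe-xylenol orange, 573/405 nm absorbance ratio.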
# gsp antag = antagonizes gsp, the McCune-Albright syndrome mutation; gsp-mutant cells, cAMP HTRF, 30 min; Potency, µM (doses to about 76.9 µM), usual class: inhibitors; actives 0.4% (n = 340,000); AID 624288; calls by dose curve; cell line not stated here;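 note: intracellular cAMP measured with PDE inhibitor Ro 20-1724 present during compound exposure; nearly all actives have a fitted effect of over 65% in size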
#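 HTRF cAMP read-out (cAMP-d2 plus anti-cAMP antibody-K in lysis buffer, 30 min RT). Before lysis, cells are exposed to compounds with […] for 30 min at 37C in DPBS containing Ca/Mg, BSA and Tween 20.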
# Hits are given with their value; 0 = inactive; ? = inconclusive; - = no result shown; ! = not confirmed by another sample; [ ] = another dose, or the depositor's remark. Unless noted, calls come from the whole dose curve; as a rule, active = well fitted curve in the direction sought with a large enough effect; inconclusive = small, poorly fitted or top-dose-only effect, or another doubt; inactive = no such curve, though single readings can be large; an effect the other way counts as inactive or inconclusive.
SMILES,FUS yeast rescue,Mito fusion act,gsp ag,12-LOX inh,gsp antag
Cc1ccc(C(=O)c2sc(Nc3cc(C)cc(C)c3)nc2N)cc1,-,-,-,0,-
CCSc1ccc(-c2cc(NC=O)c3ncc(-c4cccc(C(=O)N(C)C)c4)n3c2)cc1,25.1µM,-,-,0,-
COc1ccc(F)cc1C1=NN(C(C)=O)C(c2ccc3nccnc3c2)C1 (stereo not given),-,-,-,0,-
CC1=NOC(=O)/C1=C\c1ccc(-c2ccccc2Br)o1,0,0,16µM,5.6µM,0
COc1cc(C2CC(=O)N3CN(Cc4ccco4)CSC3=C2C#N)ccc1OCc1ccccc1 (stereo not given),0,0,0,25µM,0
CC(C)Nc1nc(NC(N)=S)nc(NC(C)C)n1,-,0,0,?,0
COc1ccc(-c2nn(C)c3sc(C(=O)NCc4ccco4)cc23)cc1OC,0,0,13µM,0,0
CC(C)c1cc(C(C)C)c(CC(=O)NS(=O)(=O)Oc2c(C(C)C)cccc2C(C)C)c(C(C)C)c1,-,-,-,24µM,-
O=C(O)c1ccc(-n2ncc(Cl)c(Cl)c2=O)cc1,0,-,10µM,-,-
CN(C)C(=O)c1cccc(-c2cccc(-c3nc(C(=O)NCc4ccccc4)cc4c3[C@@H](CCO)N(S(=O)C(C)(C)C)C4)c2)c1 (stereo not given in full),35.5µM,-,-,?,-
CC(C)n1c(NC2CCCCC2)nc2c1c(=O)n(C)c(=O)n2C,-,-,-,0,-
O=C(/C=C/c1ccco1)N(Cc1ccccc1)C1CCS(=O)(=O)C1 (stereo not given),0,0,0[15.4 µM],?,0
CC(C)(C)OC(=O)CNC(=O)c1[nH]cnc1C(=O)NC1CCN(C(=O)OC(C)(C)C)CC1,?,?,0,0,0
O=C(c1cc(-c2ccncc2)nc2ccc(Cl)cc12)N1CCN(Cc2ccc3c(c2)OCO3)CC1,0,0,0[15.4 µM],?,0
COCc1cccc(C(=O)NCc2ccc(C(=O)OC)cc2)c1,-,-,-,0,-
Cc1c(C(C)(C)C)sc(=NC(=O)c2ccccc2O)n1C,0,0,?,0,0
Cc1ccc(NC(=O)CSc2nc3ccc(S(=O)(=O)N4CCOCC4)cc3[nH]2)cc1Cl,-,-,-,0,-
CCCCCCCCCCCCCCCC[N+](C)(C)Cc1ccc(F)cc1,-,-,0,45µM,0
Cc1ccc(C(=O)C2=C(O)C(=O)N(Cc3ccco3)C2c2cccc(Cl)c2)o1 (stereo not given),?,0,0[15.4 µM],25.1µM,0
CC(=O)c1ccc(-c2cnc3c(NC=O)cc(-c4ccccc4Oc4ccccc4)cn23)cc1,25.1µM,-,-,0,-
CCN(CC(=O)NCc1cccs1)C(=O)CCC(=O)c1ccc(C)cc1,0,0,0,28µM,0
Cc1ccc(NC(=O)c2ccc(F)c(S(=O)(=O)N3CCOCC3)c2)cc1F,0,0,0,0,35µM
Cc1ccnc(NC(=O)c2cc(-c3ccc(C)o3)nc3ccccc23)c1,-,-,-,10µM,-
O=C(O)c1csc(N/N=C/c2ccc(Br)cc2)n1,0,0,0,35.5µM,0
Nc1ccccc1SCc1ccccc1,0,0,0,0,0
SMILES,FUS yeast rescue,Mito fusion act,gsp ag,12-LOX inh,gsp antag
CN1CCc2cccc3c2[C@H]1Cc1ccc(O)c(O)c1-3,0,0,-,1.44µM!,0
Cc1ccc(C(=O)/C(=C\c2cccc(Br)c2)c2nc3ccccc3o2)cc1,-,-,-,0,-
CCCC(C)NC(=O)c1cccs1 (stereo not given),-,-,-,0,-
COc1ccc(CN2CCC3(CC2)CC(O)CCO3)cc1C (stereo not given),-,-,-,0,-
Cc1ccc(NC(=O)C2CCN(c3nc4ccccc4o3)CC2)c(O)c1,-,-,-,0,-
Cc1cc(C)n(-c2nc3c(c(=O)n(C/C=C/c4ccccc4)c(=O)n3C)n2C)n1,-,-,-,0,-
[N-]=C=C1C(=O)NC(=O)C([n+]2ccc(-c3ccncc3)cc2)C1c1ccccc1C(F)(F)F (stereo not given),0,0,0[15.4 µM],?,0
Cc1sc(NC(=O)c2ccco2)c(C(Nc2ccccn2)c2ccccc2)c1C (stereo not given),0,?,0,0,0
Cc1ccn2c(-c3csc(NCc4ccccc4)n3)c(C)nc2c1,0,0,0,11µM,40µM
CC[n+]1c(/C=C2\Sc3ccccc3N2C)ccc2cccc(C)c21,0,0,0[15.4 µM],45µM,0
Cc1ccc(S(=O)(=O)Nc2ccc(S(=O)(=O)Nc3ccccc3)cc2[N+](=O)[O-])cc1,-,-,-,25.1µM,-
Cn1cc(CN2C[C@H](C(=O)Nc3ccccc3)C[C@H]2c2cccc(C(F)(F)F)c2)cn1,-,-,-,0,-
COC(=O)C1CCC(=S)N1C(=O)c1ccccc1 (stereo not given),0,0,0,8.91µM,0
COc1ccc(-c2nc(NC(C)c3ccccc3)c3ccccc3n2)cc1 (stereo not given),-,-,-,0,-
S=c1[nH]c2cc(Cl)ccc2s1,0,0,0,45µM!,0
COc1ccc(-c2noc(CSc3nnc(Cc4ccccc4)n3-c3cccc(C)c3)n2)cc1,?,-,-,0,-
COC(=O)c1ccc(C2CC(=O)Nc3c2cc(Br)c2ccccc32)cc1 (stereo not given),-,-,-,0,-
O=C(CSc1nc(=O)n(Cc2ccncc2)c2c1CCC2)N1CCCCC1,-,-,-,0,-
[N-]=C=C1C(=S)NC(=O)[C@H]([n+]2ccccc2)[C@H]1c1ccc(Cl)cc1,0,0,20µM,10µM,0
Cc1ccc(Sc2c(C)nn(-c3ccccc3)c2OC(=O)CC(C)C)cc1,0,-,-,?,-
Cc1cc(=O)[nH]c(SCC(=O)Nc2cccc(S(=O)(=O)N3CCOCC3)c2)n1,-,0,16µM,0,0
COC(=O)N1CCC2(C1)C(=O)N(CCc1ccccc1)c1ccccc12 (stereo not given),-,-,-,0,-
O=S(=O)(N1CC=C(c2c[nH]c3cc(F)ccc23)CC1)N1CCCCCC1,-,-,-,16µM,-
CCCCn1c(N)c(N(C)C(=O)c2cc(-c3ccncc3)nc3ccccc23)c(=O)[nH]c1=O,-,-,-,0,-
CCCCc1ccc(NC(=O)Cn2ccn(-c3ccc(OC)cc3)c2=O)cc1,-,-,-,0,-
SMILES,FUS yeast rescue,Mito fusion act,gsp ag,12-LOX inh,gsp antag
CCc1oc2ccccc2c1C(=O)c1cc(Br)c(O)c(Br)c1,0,0,-,44.7µM!,0
O=C1NC(=O)/C(=C/c2ccc3c(c2)OC(F)(F)O3)S1,-,3.66µM,-,-,-
CCC1CCCCN1S(=O)(=O)c1ccc(NC(=O)c2snnc2C)cc1 (stereo not given),0,0,0,0,0
CCCCCCCCCCC(=O)Nc1c(CC)cccc1CC,-,-,-,0,-
Cc1ccc(CN2CCN(C(=O)C3(Cc4cccnc4)CCCCC(=O)N3)CC2)cc1 (stereo not given),-,-,-,0,-
CCOC(=O)Nc1ccc(NS(=O)(=O)c2cc(F)cc(F)c2)cc1,-,-,-,0,-
O=C(Nc1nnc(-c2ccco2)o1)c1ccc(Cl)cc1,0,0,0[15.4 µM],25µM,0
Cc1cccc2[nH]cc(C(=O)/C(C#N)=C\c3ccc(C#N)cc3)c12,-,-,-,0,-
COc1ccc(NC(=O)c2cc3c(-c4ccc(OC)c(OC)c4)nn(C)c3s2)cc1OC,0,0,0,0,0
Cc1cc(C(=S)N2CCOCC2)c(C)n1-c1ccc(Cl)cc1,0,0,?,20µM,0
COc1cccc([S+](=O)([O-])N2CCC3(CC2)C(=NC2CCCCC2)NC(=O)N3c2cc(F)cc(F)c2)c1,-,-,-,0[6.33 µM],-
CCOC(=O)N1CCN(C(=O)CN(c2cccc(F)c2)S(C)(=O)=O)CC1,-,-,-,0,-
